Here are results for 15 molecules from PubChem BioAssay AID624256 (NMMLSC, 2012).

The whole screen tested about 360,000 compounds, of which about 3,700 (1%) were called active. Not shown: some 2% with an inconclusive outcome.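 How the source made its calls: active means normalized GFP-positive differentiation at or above the plate's own cutoff, the solvent-only control mean plus 3 SD; inconclusive means no clear call, values can overlap the other calls; inactive means the rest.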 Shown is part of a subset that was picked to be rich in actives.

This test can be described thus: HoxA9-arrested leukemia cell differentiation promoters – flow cytometry, MLPCN library, primary screen (AID 624256).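 On GFP+ MAC1+ double positive: cells exposed to compound for four days before flow analysis.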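 On normalized GFP-positive differentiation: cells exposed to compound for four days before flow analysis; 0% = DMSO wells and 100% = fulvestrant positive control at 5 µM.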 Particulars: ER-HoxA9 myeloid progenitors, lysozyme-GFP differentiation, at 10 µM; GFP+ MAC1+ double positive: measured here: differentiation confirmed by MAC1 staining, stronger effect = higher value; normalized GFP-positive differentiation: stronger effect = higher value.
For `OCC#CC[N+]1(CC#Cc2ccccc2)CCCC1`, the GFP+ MAC1+ double positive stood at 1.2% and the normalized GFP-positive differentiation is 7.55% (active).
For `CC1C2Cn3c(nc4ccccc43)C1N(C)O2` (stereo not given), the GFP+ MAC1+ double positive stood at 1.5% and the molecule was called inactive.
The corresponding values for `c1ccc2sc(C3CCCNC3)nc2c1` (stereo not given) are 1.2% and “inactive”.
For the molecule `Cc1ccccc1NC(=O)COC(=O)c1cc(C)n(C2CC2)c1C`, the GFP+ MAC1+ double positive amounted to 1.3% and the molecule was classed as inactive.
On the same counts, the results for `COc1ccc(N=Cc2c(O)n(C)c(=O)[nH]c2=O)cc1` are 0.4% and “inactive”.
`CC1CC=CCC12C(=O)NC(=S)NC2=O` (stereo not given): the GFP+ MAC1+ double positive was found to be 11.7% and the normalized GFP-positive differentiation was 312% (active).
Regarding `O=C1NC(=O)N(CCc2ccc(F)cc2)C(=O)/C1=C/C=C/c1ccccc1`, the GFP+ MAC1+ double positive is 0.9% and the normalized GFP-positive differentiation is 70.4% (active).
`CC(C)Nc1nc(Cl)nc(NC(C)C)n1`: the GFP+ MAC1+ double positive is 0.1% and the molecule was called inactive.
For the molecule `COC(=O)C1=C(c2cc3ccccc3s2)C[C@@H]2CC[C@H]1N2C(=O)NCCO`, the GFP+ MAC1+ double positive came to 4.1% and the result was inactive.
The corresponding values for `C[C@H]1CN([C@@H](C)CO)C(=O)CCCn2nncc2CO[C@H]1CN(C)C(=O)Oc1ccccc1` are 0.8% and “inactive”.
The corresponding values for `c1ccc(CC2CCCCN2)cc1` (stereo not given) are 0.1% and “inactive”.
`CNC(=O)O/N=C(\N)Cc1csc2ccc(Cl)cc12`: the GFP+ MAC1+ double positive was determined as 0.2% and the molecule was classed as inactive.
On to `CC(=NCC1CCCO1)c1c(O)n(-c2ccccc2)c(=O)[nH]c1=O` (stereo not given), for which the GFP+ MAC1+ double positive was 0.9% and the molecule was classed as inactive.
For the molecule `CCOC(=O)[C@]12Cc3cc(OC)ccc3[C@H]1N(C(C)C)C(=O)c1ccccc12`, the GFP+ MAC1+ double positive amounted to 1.5% and the call was inactive.
`CN1CCC[C@@H]1CCO[C@](C)(c1ccccc1)c1ccc(Cl)cc1`: the GFP+ MAC1+ double positive was found to be 3.2% and the result was inactive.
